“And” between values parts separate entries of the source, which are not always exact repeats. Equal entries are not always repeated. The campaign covered roughly 5,500 compounds. About 2,000 (36%) were called active. Inconclusive results (about 18%) are left out. No stated cut-off is given here; in the data, active means normalized growth mostly below about 0.91 (no sharp cut-off); inconclusive means no clear call, values can overlap the other calls; inactive means mostly above about 0.92. The list shows a part of the results.
Experiment: chemical genetic growth profiling, strain panel (AID 1159580);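 further: tested at 20 µM; growth read once vehicle control cultures reached saturation at 30 °C; 1 = growth at the plate median or of vehicle wells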
Conditions: growth OD

Measured: normalized growth

CCN(CC)CCOC(=O)C(c1ccccc1)C1CCCCC1 (configuration not stated)
inactive: S. cerevisiae deletion strains, locus YAL013W, strain DEP1, stronger effect = lower value 1 | S. cerevisiae deletion strains, locus YBR021W, strain FUR4, stronger effect = lower value 1 | S. cerevisiae deletion strains, locus YBR229C, strain ROT2, stronger effect = lower value 1 | S. cerevisiae deletion strains, locus YCL029C, strain bik1, stronger effect = lower value 0.958 | S. cerevisiae deletion strains, locus YDL035C, strain GPR1, stronger effect = lower value 0.999 | S. cerevisiae deletion strains, locus YDL074C, strain BRE1, stronger effect = lower value 0.948 | S. cerevisiae deletion strains, locus YDL101C, strain DUN1, stronger effect = lower value 0.983 | S. cerevisiae deletion strains, locus YDL134C, strain PPH21, stronger effect = lower value 1.01 | S. cerevisiae deletion strains, locus YDL185W, strain tfp1, stronger effect = lower value 0.946 | S. cerevisiae deletion strains, locus YDL192W, strain arf1, stronger effect = lower value 0.971 | S. cerevisiae deletion strains, locus YDR101C, strain arx1, stronger effect = lower value 0.964 | S. cerevisiae deletion strains, locus YDR150W, strain NUM1, stronger effect = lower value 0.989 | S. cerevisiae deletion strains, locus YDR162C, strain NBP2, stronger effect = lower value 0.99 | S. cerevisiae deletion strains, locus YDR318W, strain mcm21, stronger effect = lower value 0.97 | S. cerevisiae deletion strains, locus YDR388W, stronger effect = lower value 0.948 | S. cerevisiae deletion strains, locus YDR502C, strain sam2, stronger effect = lower value 0.998 | S. cerevisiae deletion strains, locus YEL061C, strain CIN8, stronger effect = lower value 0.999 | S. cerevisiae deletion strains, locus YER110C, stronger effect = lower value 0.973 | S. cerevisiae deletion strains, locus YER155C, strain BEM2, stronger effect = lower value 1 | S. cerevisiae deletion strains, locus YER167W, strain BCK2, stronger effect = lower value 1.01 | S. cerevisiae deletion strains, locus YGL078C, strain dbp3, stronger effect = lower value 0.99 | S. cerevisiae deletion strains, locus YGL086W, strain mad1, stronger effect = lower value 1.02 | S. cerevisiae deletion strains, locus YGL248W, strain PDE1, stronger effect = lower value 1.01 | S. cerevisiae deletion strains, locus YGR078C, strain PAC10, stronger effect = lower value 0.966 | S. cerevisiae deletion strains, locus YGR135W, strain pre9, stronger effect = lower value 0.968 | S. cerevisiae deletion strains, locus YGR229C, strain SMI1, stronger effect = lower value 0.972 | S. cerevisiae deletion strains, locus YGR252W, strain gcn5, stronger effect = lower value 1.11 | S. cerevisiae deletion strains, locus YHR030C, strain SLT2, stronger effect = lower value 0.995 and 1.06 | S. cerevisiae deletion strains, locus YHR079C, strain IRE1 (second series), stronger effect = lower value 0.964 | S. cerevisiae deletion strains, locus YHR079C, strain IRE1, stronger effect = lower value 1.04 | S. cerevisiae deletion strains, locus YHR094C, strain hxt1, stronger effect = lower value 0.975 | S. cerevisiae deletion strains, locus YHR129C, strain ARP1, stronger effect = lower value 0.992 | S. cerevisiae deletion strains, locus YHR200W, strain rpn10, stronger effect = lower value 0.975 | S. cerevisiae deletion strains, locus YIL066C, strain RNR3, stronger effect = lower value 0.984 | S. cerevisiae deletion strains, locus YIL073C, strain SPO22, stronger effect = lower value 0.958 | S. cerevisiae deletion strains, locus YIL125W, strain kgd1, stronger effect = lower value 0.986 | S. cerevisiae deletion strains, locus YIR030C, strain dcg1, stronger effect = lower value 0.981 | S. cerevisiae deletion strains, locus YJL095W, strain BCK1, stronger effect = lower value 0.938 and 1.05 | S. cerevisiae deletion strains, locus YJL134W, strain LCB3, stronger effect = lower value 0.998 | S. cerevisiae deletion strains, locus YJL168C, strain set2, stronger effect = lower value 0.966 | S. cerevisiae deletion strains, locus YJL187C, strain SWE1 (second series), stronger effect = lower value 0.969 | S. cerevisiae deletion strains, locus YJR043C, strain POL32, stronger effect = lower value 0.991 | S. cerevisiae deletion strains, locus YJR066W, strain TOR1, stronger effect = lower value 1 | S. cerevisiae deletion strains, locus YJR075W, strain HOC1, stronger effect = lower value 0.954 | S. cerevisiae deletion strains, locus YKL009W, strain mrt4, stronger effect = lower value 0.962 | S. cerevisiae deletion strains, locus YKL068W, stronger effect = lower value 0.978 | S. cerevisiae deletion strains, locus YKL085W, strain MDH1 (second series), stronger effect = lower value 0.97 | S. cerevisiae deletion strains, locus YKL085W, strain MDH1, stronger effect = lower value 0.97 | S. cerevisiae deletion strains, locus YKL190W, strain CNB1, stronger effect = lower value 0.989 | S. cerevisiae deletion strains, locus YKR001C, strain vps1, stronger effect = lower value 0.999 | S. cerevisiae deletion strains, locus YLR039C, strain RIC1, stronger effect = lower value 1.12 | S. cerevisiae deletion strains, locus YLR058C, strain SHM2, stronger effect = lower value 1 | S. cerevisiae deletion strains, locus YLR102C, strain apc9, stronger effect = lower value 0.983 | S. cerevisiae deletion strains, locus YLR113W, strain HOG1, stronger effect = lower value 1.02 | S. cerevisiae deletion strains, locus YLR262C, strain YPT6, stronger effect = lower value 1.12 | S. cerevisiae deletion strains, locus YLR268W, strain sec22, stronger effect = lower value 0.906 | S. cerevisiae deletion strains, locus YLR330W, strain CHS5, stronger effect = lower value 1 | S. cerevisiae deletion strains, locus YLR342W, strain FKS1 (second series), stronger effect = lower value 1.02 | S. cerevisiae deletion strains, locus YLR371W, strain rom2, stronger effect = lower value 0.962 | S. cerevisiae deletion strains, locus YLR418C, strain cdc73, stronger effect = lower value 0.931 | S. cerevisiae deletion strains, locus YML016C, strain PPZ1, stronger effect = lower value 1 | S. cerevisiae deletion strains, locus YML032C, strain rad52, stronger effect = lower value 0.948 | S. cerevisiae deletion strains, locus YML124C, strain tub3, stronger effect = lower value 0.977 | S. cerevisiae deletion strains, locus YMR078C, strain ctf18, stronger effect = lower value 0.949 | S. cerevisiae deletion strains, locus YMR223W, strain ubp8, stronger effect = lower value 1.01 | S. cerevisiae deletion strains, locus YMR263W, strain SAP30, stronger effect = lower value 0.969 | S. cerevisiae deletion strains, locus YMR307W, strain GAS1, stronger effect = lower value 1.23 | S. cerevisiae deletion strains, locus YNL067W, strain RPL9B, stronger effect = lower value 0.965 | S. cerevisiae deletion strains, locus YNL128W, strain TEP1, stronger effect = lower value 0.98 | S. cerevisiae deletion strains, locus YNL153C, strain GIM3, stronger effect = lower value 0.973 | S. cerevisiae deletion strains, locus YNL183C, strain NPR1, stronger effect = lower value 0.983 | S. cerevisiae deletion strains, locus YNL233W, strain BNI4, stronger effect = lower value 0.99 | S. cerevisiae deletion strains, locus YNL250W, strain rad50, stronger effect = lower value 0.992 | S. cerevisiae deletion strains, locus YNL271C, strain bni1, stronger effect = lower value 0.974 | S. cerevisiae deletion strains, locus YNL298W, strain CLA4, stronger effect = lower value 0.969 | S. cerevisiae deletion strains, locus YNL307C, strain MCK1, stronger effect = lower value 0.978 | S. cerevisiae deletion strains, locus YNL322C, strain KRE1, stronger effect = lower value 0.988 | S. cerevisiae deletion strains, locus YNR052C, strain pop2, stronger effect = lower value 0.952 | S. cerevisiae deletion strains, locus YOL006C, strain TOP1, stronger effect = lower value 0.94 | S. cerevisiae deletion strains, locus YOL012C, strain htz1 1.03 | S. cerevisiae deletion strains, locus YOL147C, strain pex11, stronger effect = lower value 0.976 | S. cerevisiae deletion strains, locus YOR061W, strain CKA2, stronger effect = lower value 0.993 | S. cerevisiae deletion strains, locus YOR069W, strain VPS5, stronger effect = lower value 1 | S. cerevisiae deletion strains, locus YOR136W, strain idh2, stronger effect = lower value 0.981 | S. cerevisiae deletion strains, locus YOR144C, strain elg1, stronger effect = lower value 0.981 | S. cerevisiae deletion strains, locus YOR184W, strain ser1, stronger effect = lower value 0.97 | S. cerevisiae deletion strains, locus YOR231W, strain MKK1, stronger effect = lower value 1.04 | S. cerevisiae deletion strains, locus YOR316C, strain cot1, stronger effect = lower value 0.955 | S. cerevisiae deletion strains, locus YPL055C, strain LGE1, stronger effect = lower value 0.959 | S. cerevisiae deletion strains, locus YPL241C, strain CIN2, stronger effect = lower value 1 | S. cerevisiae deletion strains, locus YPL256C, strain CLN2, stronger effect = lower value 1.06 | S. cerevisiae deletion strains, locus YPR119W, strain clb2, stronger effect = lower value 0.964 | S. cerevisiae deletion strains, locus YPR141C, strain kar3, stronger effect = lower value 0.975 | S. cerevisiae deletion strains, locus YPR163C, strain tif3, stronger effect = lower value 0.961 | S. cerevisiae deletion strains, locus YPR167C, strain met16, stronger effect = lower value 0.96 | S. cerevisiae deletion strains, strain wtn01, stronger effect = lower value 0.938 | S. cerevisiae strains, strain wild type, stronger effect = lower value 0.995

From PubChem BioAssay AID1159580 (chemical genetic matrix, 2015)
